Assay [1] in a line: qHTS profiling for inhibitors of Plasmodium falciparum proliferation (AID 504749). Also: nearly all actives have a fitted effect of over 60% in size.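 As to activity, negative = inhibition: 0% = DMSO vehicle and full inhibition = artemisinin control.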 To be noted: P. falciparum in erythrocytes, SYBR Green DNA, 72 h. The method, boiled down:
(§1)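 Each compound contacts P. falciparum-infected red blood cells for 72 h at 37 C; lysis buffer (Tris, EDTA, saponin, Triton X, SYBR Green I) is added and fluorescence measured next morning; values normalized to controls.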

The test system of assay [2] is 3D7. Described as above. The following applies: P. falciparum in erythrocytes, SYBR Green DNA, 72 h; series mostly up to 28.7 µM. The method, boiled down:
as §1

Assay [3] deals with 7G8. The description is as above. The following applies: P. falciparum in erythrocytes, SYBR Green DNA, 72 h; series mostly up to 28.7 µM. An outline of the steps:
as §1

Assay [4] deals with AA1029. The assay is described as above. To be noted: P. falciparum in erythrocytes, SYBR Green DNA, 72 h; series mostly up to 28.7 µM. An outline of the steps: as §1
Assay [5] has as its system AS120. Described as above. To be noted: P. falciparum in erythrocytes, SYBR Green DNA, 72 h; series mostly up to 28.7 µM. The method, boiled down:
as §1

The mark [6] stands for this setting: at 28.7 µM (top of the series), parasite line A.
The mark [7] stands for this setting: at 28.7 µM (top of the series), parasite line B.
[8] abbreviates: at 12.8 µM (top of the series), parasite line A.
Where [9] appears, read: at 12.8 µM (top of the series), parasite line B.

This passage reports activity, negative = inhibition and Potency results from PubChem BioAssay (NCATS).

Records with an inconclusive call do not appear. Unmarked numbers belong to inactive results. Activity calls are given as the source filed them. Calls follow the shape of the dose curve; as a rule, active = well fitted inhibition curve with a large enough effect; inconclusive = small, poorly fitted or top-dose-only effect; inactive = flat fitted curve, though single readings scatter.
Potency is read from the fitted curve at half-maximal effect.

On to `CCc1oc2ccccc2c1C(=O)c1cc(Br)c(O)c(Br)c1`, for which the activity, negative = inhibition is -3.41% in assay [1] (setting [6]) and -11.9% in assay [1] (setting [7]). Further, the Potency entry in assay [2], in assay [3], in assay [4] and in assay [5] was “inactive” each time.

For `CC(=O)OC[C@H]1O[C@@H](n2ncc(=O)[nH]c2=O)[C@H](OC(C)=O)[C@@H]1OC(C)=O`, the results for the activity, negative = inhibition in assay [1] (setting [6]) and in assay [1] (setting [7]) were 3.78% and 0.953%, respectively. Besides, the Potency result in assay [2], in assay [3], in assay [4] and in assay [5] was “inactive” each time.

Consider `CC(C)CCCC(C)N` (stereo not drawn), for which the figures for the activity, negative = inhibition in assay [1] (setting [6]) and in assay [1] (setting [7]) were 13% and -1.67%, respectively. Besides, the Potency entry in assay [2], in assay [3], in assay [4] and in assay [5] was “inactive” each time.

As to `O=C(O)P(=O)(O)O`, the activity, negative = inhibition in assay [1] (setting [6]) was 3.96%; in assay [1] (setting [7]), -2.94%. Also, the Potency entry in assay [2], in assay [3], in assay [4] and in assay [5] was “inactive” throughout.

For the compound `O=C(Nc1ncc([N+](=O)[O-])s1)c1cccs1`, the activity, negative = inhibition in assay [1] (setting [6]) is 5.2%; in assay [1] (setting [7]), -2.66%. Besides, the Potency entry in assay [2], in assay [3], in assay [4] and in assay [5] was “inactive” in each case.

In the case of `Cc1c[nH]c2ccccc12`, the activity, negative = inhibition was -2.76% in assay [1] (setting [6]) and 2.47% in assay [1] (setting [7]). For the same compound, the Potency result in assay [2], in assay [3], in assay [4] and in assay [5] was “inactive” in each case.

`FC1(F)C(F)(F)C(F)(F)C2(F)C(F)(F)C(F)(F)C(F)(F)C(F)(F)C2(F)C1(F)F` (stereo not drawn): the results for the activity, negative = inhibition in assay [1] (setting [6]) and in assay [1] (setting [7]) were 5.48% and 12.9%, respectively. The Potency entry in assay [2], in assay [3], in assay [4] and in assay [5] was “inactive” in each case.

`CCN(CC)CCNC(=O)COc1ccc(OC)cc1`: the activity, negative = inhibition was 19.5% in assay [1] (setting [6]) and 3.1% in assay [1] (setting [7]). For the same compound, the Potency entry in assay [2], in assay [3], in assay [4] and in assay [5] was “inactive” in each case.

Regarding `Nc1nc(-c2ccccc2)c(Br)c(=O)[nH]1`, the activity, negative = inhibition is -7.1% in assay [1] (setting [6]) and 1.53% in assay [1] (setting [7]). Further, the Potency result in assay [2], in assay [3], in assay [4] and in assay [5] was “inactive” in each case.

Take `O=C(O)C(Cc1cc(I)c(O)c(I)c1)c1ccccc1` (stereo not drawn): the activity, negative = inhibition was -3.64% in assay [1] (setting [6]) and 7.72% in assay [1] (setting [7]). The Potency entry in assay [2], in assay [3], in assay [4] and in assay [5] was “inactive” in each case.

`NC(N)=NCc1cccc(I)c1`: the activity, negative = inhibition in assay [1] (setting [6]) was -25.5%; in assay [1] (setting [7]), -23.4%. In addition, the Potency result in assay [2], in assay [3], in assay [4] and in assay [5] was “inactive” each time.

Turning to `COc1cc(C)nc(-n2nc(C)cc2OC)n1`, the results for the activity, negative = inhibition in assay [1] (setting [8]) and in assay [1] (setting [9]) were 3.73% and -3.99%, respectively. The Potency entry in assay [2], in assay [3], in assay [4] and in assay [5] was “inactive” each time.

`Cc1ccccc1OCC(O)CO` (stereo not drawn): the results for the activity, negative = inhibition in assay [1] (setting [6]) and in assay [1] (setting [7]) were 13.7% and 2.74%, respectively. Moreover, the Potency entry in assay [2], in assay [3], in assay [4] and in assay [5] was “inactive” throughout.

As for `c1ccc(CC2=NCCN2)cc1`, the activity, negative = inhibition in assay [1] (setting [8]) is -1.06%; in assay [1] (setting [9]), -2.59%. Further, the Potency result in assay [2], in assay [3], in assay [4] and in assay [5] was “inactive” in each case.

With `CCCc1ncc(C[n+]2ccccc2C)c(N)n1`, the activity, negative = inhibition in assay [1] (setting [8]) is 11.9%; in assay [1] (setting [9]), 12%. For the same compound, the Potency result in assay [2], in assay [3], in assay [4] and in assay [5] was “inactive” throughout.

Turning to `COc1ccc(/C=N/NC(=O)c2ccncc2)cc1OC`, the activity, negative = inhibition was 6.74% in assay [1] (setting [6]) and 9.47% in assay [1] (setting [7]). Besides, the Potency result in assay [2], in assay [3], in assay [4] and in assay [5] was “inactive” in each case.

For `OCCOCCN1CCN(C2=Nc3ccccc3Sc3ccccc32)CC1`, the figures for the activity, negative = inhibition in assay [1] (setting [6]) and in assay [1] (setting [7]) were 0.502% and 13.4%, respectively. Besides, the Potency result in assay [2], in assay [3], in assay [4] and in assay [5] was “inactive” in each case.

As to `CC(=O)NC(=O)c1ccccc1O`, the results for the activity, negative = inhibition in assay [1] (setting [6]) and in assay [1] (setting [7]) were -1.16% and 7.59%, respectively. In addition, the Potency entry in assay [2], in assay [3], in assay [4] and in assay [5] was “inactive” each time.

Consider `O=C(CCN1CCN2CCCC2C1)N1c2ccccc2Sc2ccc(Cl)cc21` (stereo not drawn), for which the values for the activity, negative = inhibition in assay [1] (setting [6]) and in assay [1] (setting [7]) were -26.8% and -9.82%, respectively. In assay [3], the Potency is 8.91 µM (active).

In the case of `NC(=O)c1ccccc1O`, the activity, negative = inhibition was 4.99% in assay [1] (setting [6]) and 15.1% in assay [1] (setting [7]). For the same compound, the Potency entry in assay [2], in assay [3], in assay [4] and in assay [5] was “inactive” in each case.

Consider `CCOC(=O)Nc1ccc2c(c1)N(C(=O)CCN1CCOCC1)c1ccccc1S2`, for which the activity, negative = inhibition in assay [1] (setting [8]) was 5.76%; in assay [1] (setting [9]), 22.5%. Moreover, the Potency entry in assay [2], in assay [4] and in assay [5] was “inactive” each time.

For the compound `CC(=O)Nc1ccc(S(=O)(=O)Nc2ccc([N+](=O)[O-])cc2)cc1`, the activity, negative = inhibition in assay [1] (setting [6]) was -0.674%; in assay [1] (setting [7]), 0.755%. Also, the Potency entry in assay [2], in assay [3], in assay [4] and in assay [5] was “inactive” each time.

With `O=C(Oc1cccc2cccnc12)c1ccccc1`, the activity, negative = inhibition is 5.84% in assay [1] (setting [6]) and -15.2% in assay [1] (setting [7]). For the same compound, the Potency result in assay [2], in assay [4] and in assay [5] was “inactive” each time.

As for `Cl/C(=C\n1cncn1)c1ccc(Cl)cc1Cl`, the activity, negative = inhibition in assay [1] (setting [6]) was 10.9%; in assay [1] (setting [7]), 7.76%. Moreover, the Potency result in assay [2], in assay [4] and in assay [5] was “inactive” each time.
